Data published in PubChem BioAssay AID1159580 (chemical genetic matrix, 2015).
About 2,000 (36%) of roughly 5,500 compounds were called active. Inconclusive results (about 18%) are left out. Cut-off read from the data, not from the text of the source: active = normalized growth mostly below about 0.91 (no sharp cut-off); inconclusive = no clear call, values can overlap the other calls; inactive = mostly above about 0.92. The list shows a part of the results.

Assay: chemical genetic growth profiling, strain panel (AID 1159580);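 note: tested at 20 µM; growth read once vehicle control cultures reached saturation at 30 °C; 1 = growth at the plate median or of vehicle wells; lower values mean less growth of the strain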
Conditions: S. cerevisiae deletion strains, growth OD

Measured: normalized growth

COc1ccc(-c2coc3cc(O)ccc3c2=O)c(OC)c1O
inactive: locus YAL013W, strain DEP1, hits give low values 0.991 | locus YAL021C, strain ccr4, hits give low values 0.979 | locus YAL026C, strain drs2, hits give low values 0.979 | locus YAL030W, strain snc1, hits give low values 0.947 | locus YBL061C, strain skt5, hits give low values 0.973 | locus YBR009C, strain hhf1, hits give low values 0.966 | locus YBR021W, strain FUR4, hits give low values 1.12 | locus YBR023C, strain chs3, hits give low values 0.98 | locus YBR171W, strain sec66, hits give low values 0.983 | locus YBR229C, strain ROT2, hits give low values 0.949 | locus YBR231C, strain swc5, hits give low values 0.989 | locus YBR279W, strain paf1, hits give low values 0.983 | locus YCL011C, strain gbp2, hits give low values 0.977 | locus YCL016C, strain dcc1, hits give low values 0.978 | locus YCL029C, strain bik1, hits give low values 0.972 | locus YCL061C, strain MRC1, hits give low values 0.991 | locus YCL069W, strain vba3, hits give low values 0.981 | locus YCR088W, strain abp1, hits give low values 0.983 | locus YDL005C, strain med2, hits give low values 0.977 | locus YDL035C, strain GPR1, hits give low values 1 | locus YDL040C, strain nat1, hits give low values 0.987 | locus YDL074C, strain BRE1, hits give low values 1.03 | locus YDL101C, strain DUN1, hits give low values 0.97 | locus YDL185W, strain tfp1, hits give low values 0.968 | locus YDL192W, strain arf1, hits give low values 0.984 | locus YDR001C, strain nth1, hits give low values 0.983 | locus YDR069C, strain doa4, hits give low values 0.947 | locus YDR101C, strain arx1, hits give low values 0.975 | locus YDR137W, strain rgp1, hits give low values 0.986 | locus YDR159W, strain sac3, hits give low values 0.953 | locus YDR162C, strain NBP2, hits give low values 0.966 | locus YDR195W, strain ref2 0.94 | locus YDR297W, strain sur2, hits give low values 0.979 | locus YDR318W, strain mcm21, hits give low values 0.99 | locus YDR334W, strain swr1, hits give low values 0.967 | locus YDR335W, strain msn5, hits give low values 0.991 | locus YDR388W, hits give low values 0.988 | locus YDR392W, strain spt3, hits give low values 0.945 | locus YDR502C, strain sam2, hits give low values 0.977 | locus YEL003W, strain gim4, hits give low values 0.976 | locus YEL037C, strain rad23, hits give low values 0.967 | locus YEL061C, strain CIN8 (second series), hits give low values 0.967 | locus YEL061C, strain CIN8, hits give low values 0.985 | locus YER015W, strain faa2, hits give low values 0.983 | locus YER016W, strain bim1, hits give low values 0.986 | locus YER110C, hits give low values 0.962 | locus YER111C, strain swi4, hits give low values 0.971 | locus YER155C, strain BEM2 (second series), hits give low values 0.985 | locus YER155C, strain BEM2, hits give low values 1 | locus YER167W, strain BCK2, hits give low values 0.983 | locus YFR010W, strain ubp6, hits give low values 0.968 | locus YGL078C, strain dbp3, hits give low values 0.986 | locus YGL086W, strain mad1, hits give low values 0.971 | locus YGL167C, strain pmr1, hits give low values 0.959 | locus YGL173C, strain kem1, hits give low values 0.974 | locus YGL227W, strain vid30, hits give low values 0.957 | locus YGL240W, strain doc1, hits give low values 0.977 | locus YGL248W, strain PDE1, hits give low values 0.982 | locus YGL253W, strain hxk2, hits give low values 0.989 | locus YGR135W, strain pre9, hits give low values 1.01 | locus YGR252W, strain gcn5, hits give low values 1.12 | locus YHR013C, strain ard1, hits give low values 0.933 | locus YHR027C, strain rpn1, hits give low values 0.989 | locus YHR030C, strain SLT2, hits give low values 0.99 | locus YHR079C, strain IRE1 (second series), hits give low values 0.974 | locus YHR094C, strain hxt1, hits give low values 0.988 | locus YHR129C, strain ARP1, hits give low values 0.993 | locus YHR142W, strain chs7, hits give low values 1 | locus YHR200W, strain rpn10, hits give low values 0.991 | locus YIL066C, strain RNR3, hits give low values 0.981 | locus YIL073C, strain SPO22, hits give low values 0.98 | locus YIL125W, strain kgd1, hits give low values 0.99 | locus YIR030C, strain dcg1, hits give low values 0.985 | locus YJL092W, strain hpr5, hits give low values 0.986 | locus YJL095W, strain BCK1 (second series), hits give low values 0.986 | locus YJL095W, strain BCK1, hits give low values 0.978 | locus YJL115W, strain asf1, hits give low values 0.996 | locus YJL129C, strain trk1, hits give low values 0.966 | locus YJL134W, strain LCB3, hits give low values 0.983 | locus YJL154C, strain vps35, hits give low values 0.977 | locus YJL164C, strain tpk1, hits give low values 0.969 | locus YJL166W, strain qcr8, hits give low values 0.98 | locus YJL168C, strain set2, hits give low values 0.993 | locus YJL187C, strain SWE1 (second series), hits give low values 0.963 | locus YJL187C, strain SWE1, hits give low values 0.979 | locus YJR043C, strain POL32, hits give low values 0.985 | locus YKL009W, strain mrt4, hits give low values 0.965 | locus YKL068W, hits give low values 0.975 | locus YKL085W, strain MDH1 (second series), hits give low values 0.976 | locus YKL085W, strain MDH1, hits give low values 0.976 | locus YKL160W, strain elf1, hits give low values 0.999 | locus YKR001C, strain vps1, hits give low values 1 | locus YKR026C, strain gcn3, hits give low values 0.961 | locus YKR091W, strain srl3, hits give low values 0.973 | locus YLL001W, strain dnm1, hits give low values 1 | locus YLL026W, hits give low values 0.991 | locus YLL041C, strain sdh2, hits give low values 0.994 | locus YLR027C, strain aat2, hits give low values 0.976 | locus YLR039C, strain RIC1, hits give low values 0.97 | locus YLR058C, strain SHM2, hits give low values 0.972 | locus YLR102C, strain apc9, hits give low values 0.991 | locus YLR221C, strain rsa3, hits give low values 0.966 | locus YLR258W, strain gsy2, hits give low values 0.983 | locus YLR262C, strain YPT6 (second series), hits give low values 0.977 | locus YLR262C, strain YPT6, hits give low values 0.907 | locus YLR268W, strain sec22, hits give low values 0.989 | locus YLR320W, strain mms22, hits give low values 0.979 | locus YLR330W, strain CHS5, hits give low values 0.99 | locus YLR342W, strain FKS1 (second series), hits give low values 0.987 | locus YLR342W, strain FKS1, hits give low values 0.967 | locus YLR357W, strain rsc2, hits give low values 0.947 | locus YLR370C, strain arc18, hits give low values 0.978 | locus YLR371W, strain rom2, hits give low values 0.983 | locus YLR384C, strain iki3, hits give low values 0.975 | locus YLR418C, strain cdc73, hits give low values 1.01 | locus YML016C, strain PPZ1, hits give low values 0.993 | locus YML032C, strain rad52, hits give low values 0.983 | locus YML120C, strain ndi1, hits give low values 0.971 | locus YML124C, strain tub3, hits give low values 0.991 | locus YMR058W, strain fet3, hits give low values 0.977 | locus YMR078C, strain ctf18, hits give low values 0.982 | locus YMR125W, strain sto1, hits give low values 0.96 | locus YMR129W, hits give low values 0.981 | locus YMR205C, strain PFK2, hits give low values 0.953 | locus YMR223W, strain ubp8, hits give low values 0.981 | locus YMR231W, strain pep5, hits give low values 0.982 | locus YMR307W, strain GAS1, hits give low values 1.16 | locus YNL067W, strain RPL9B, hits give low values 0.972 | locus YNL071W, strain lat1, hits give low values 0.984 | locus YNL153C, strain GIM3, hits give low values 0.954 | locus YNL209W, strain ssb2, hits give low values 0.982 | locus YNL233W, strain BNI4, hits give low values 1 | locus YNL248C, strain rpa49, hits give low values 1 | locus YNL250W, strain rad50, hits give low values 0.99 | locus YNL271C, strain bni1, hits give low values 0.987 | locus YNL298W, strain CLA4, hits give low values 0.992 | locus YNL307C, strain MCK1, hits give low values 0.995 | locus YNL322C, strain KRE1 (second series), hits give low values 0.953 | locus YNL322C, strain KRE1, hits give low values 0.99 | locus YNR049C, strain mso1, hits give low values 0.972 | locus YNR052C, strain pop2, hits give low values 0.991 | locus YOL012C, strain htz1 0.858 | locus YOL147C, strain pex11, hits give low values 0.988 | locus YOR001W, strain rrp6, hits give low values 1 | locus YOR061W, strain CKA2, hits give low values 0.966 | locus YOR069W, strain VPS5, hits give low values 0.997 | locus YOR070C, strain gyp1, hits give low values 0.985 | locus YOR080W, strain dia2, hits give low values 0.965 | locus YOR083W, strain WHI5, hits give low values 0.977 | locus YOR106W, strain vam3, hits give low values 0.992 | locus YOR136W, strain idh2, hits give low values 0.99 | locus YOR144C, strain elg1, hits give low values 0.988 | locus YOR184W, strain ser1, hits give low values 0.974 | locus YOR265W, strain rbl2, hits give low values 0.985 | locus YOR270C, strain vph1, hits give low values 0.977 | locus YOR290C, strain snf2, hits give low values 0.92 | locus YOR316C, strain cot1, hits give low values 0.984 | locus YPL051W, strain arl3, hits give low values 1 | locus YPL055C, strain LGE1, hits give low values 0.984 | locus YPL078C, strain atp4, hits give low values 0.982 | locus YPL106C, strain sse1, hits give low values 0.966 | locus YPL240C, strain hsp82, hits give low values 1 | locus YPR119W, strain clb2, hits give low values 0.973 | locus YPR141C, strain kar3, hits give low values 0.985 | locus YPR163C, strain tif3, hits give low values 0.997 | locus YPR167C, strain met16, hits give low values 0.997 | strain wtn01, hits give low values 0.981
